Drawing on PubChem BioAssay AID504652 (National Center for Advancing Translational Sciences (NCATS), 2011), this text covers activity change, negative = inhibition for 88 compounds.

Structures are written as SMILES. “And” between values parts separate entries of the source, which are not always exact repeats. Identical values can stand only once. Out of some 360,000 compounds screened, about 11,000 (3.1%) were called active. No stated cut-off is given here; in the data, active means activity change below about -30%; inactive means the rest. The sample as a whole holds a higher share of actives than the screen did.
On the % scale 0 is the no-effect control and ±100 the full control effect.

Sequence of D(1A) dopamine receptor (Homo sapiens) (P21728 whole entry, looked up): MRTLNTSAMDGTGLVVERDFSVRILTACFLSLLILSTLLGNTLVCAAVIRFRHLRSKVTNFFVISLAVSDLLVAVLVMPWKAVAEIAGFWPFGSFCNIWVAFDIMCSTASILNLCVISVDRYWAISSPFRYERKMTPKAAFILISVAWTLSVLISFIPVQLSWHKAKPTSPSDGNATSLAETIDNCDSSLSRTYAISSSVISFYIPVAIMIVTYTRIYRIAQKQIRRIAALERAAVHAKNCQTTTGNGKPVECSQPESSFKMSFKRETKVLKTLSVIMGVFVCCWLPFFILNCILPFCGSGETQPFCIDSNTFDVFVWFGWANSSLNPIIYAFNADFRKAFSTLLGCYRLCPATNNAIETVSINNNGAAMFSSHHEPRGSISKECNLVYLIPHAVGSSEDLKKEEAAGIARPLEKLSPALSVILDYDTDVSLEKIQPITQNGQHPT

The target of the test is D(1A) dopamine receptor (Homo sapiens) (UniProt P21728). Nature of the test: Antagonist of Human D 1 Dopamine Receptor: qHTS. To be noted: HEK293 TREx D1 cells, calcium flux, dopamine EC80; at 10 µM; stronger effect = lower value. The procedure, abridged:
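Tetracycline-induced HEK293 T-REx cells with force-coupled D1 receptor were loaded with a no-wash calcium dye. Compound was added after a 10 s baseline and read kinetically for 180 s; EC80 dopamine was then added and calcium flux followed another 180 s.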
Take `COc1ccc(S(=O)(=O)NC(C)C(=O)N2CCCCCC2)cc1` (stereo not drawn): the activity change, negative = inhibition is 6.5% (inactive). The result for `Cc1c(Cl)cccc1NC(=O)Cn1cc(C(=O)c2cccs2)c2ccccc21` reads -23.5% (inactive); that for `COC(=O)c1cc(C(=O)NC(C)C2CC3CCC2C3)cc([N+](=O)[O-])c1` (stereo not drawn), -60.3% (active).

For the compound `O=C(NCCCN1CCOCC1)c1ccc([N+](=O)[O-])cc1[N+](=O)[O-]`, the activity change, negative = inhibition is -7.86% (inactive).

In the case of `N#Cc1cccc(NC(=O)CN2CCCCCC2)c1`, the activity change, negative = inhibition was -7.3% (inactive). For `CCn1cc(C(=O)OCC(=O)Nc2cc(C)cc(C)c2)c(=O)c2ccc(C)nc21` the value was 7.91% (inactive); for `CCc1nc(-c2cc(S(=O)(=O)N3CCN(c4ccc(OC)cc4)CC3)ccc2OC)no1`, -58.8% (active); for `CC1Sc2ccc(S(=O)(=O)CCC(=O)NCc3ccccc3Cl)cc2NC1=O` (stereo not drawn), -9.63% (inactive). For `COc1ccc(-c2cn3c(n2)sc2cc(C(=O)Nc4ccccc4F)ccc23)cc1` the value was -2.21% (inactive). The result for `Cc1cc(Cl)c(S(=O)(=O)Nc2ccc3c(c2)OCCO3)cc1OCC(N)=O` reads -35.2% (active); that for `CCc1ccccc1NC(=O)c1ccc2c(c1)CCN2S(C)(=O)=O`, 6.15% (inactive) and -13% (inactive).

Take `Cc1cccc(CSc2nc3c(c(=O)n2C)SCC3)c1`: the activity change, negative = inhibition is -31.4% (active). Take `COc1ccc(S(=O)(=O)N2CCN(c3ccc(F)cc3)CC2)cc1-c1noc(C)n1`: the activity change, negative = inhibition is -9.63% (inactive). For `CC(C)S(=O)(=O)c1oc(-c2ccc(F)cc2)nc1S(=O)(=O)c1ccc(F)cc1` the value was 6.44% (inactive); for `CCOC(=O)C1CCN(C(=O)c2cccc(S(=O)(=O)N(CC)c3ccccc3)c2)CC1`, -4.11% (inactive). For `CCc1ccc(CNC(=O)c2ccc(CS(=O)c3ccc(Br)cc3)o2)cc1` (stereo not drawn), the activity change, negative = inhibition was 6.94% (inactive).

Regarding `FC(F)(F)c1cc(Nc2nc3ccccc3c3nncn23)ccc1Cl`, the activity change, negative = inhibition was -0.606% (inactive).

In the case of `CN(C(=O)CSc1nc2ccccc2n1Cc1ccccc1C#N)c1ccccc1`, the activity change, negative = inhibition is 5.88% (inactive). For `CCc1nc2cccnc2n1-c1ccc(CC(=O)Nc2c(C)cccc2C)cc1` the value was 0.844% (inactive); for `O=C(c1ccc(Cl)cc1)c1ccc(OCC(O)CN2CCCCC2)cc1` (stereo not drawn), -13.7% (inactive); for `Cc1ccc(Cl)cc1NC(=O)CCC(=O)N1CC(C)Sc2ccccc21` (stereo not drawn), 0.985% (inactive). As for `CC(=O)c1c(C)n(-c2ccc(C)cc2)c2ccc(O)cc12`, the activity change, negative = inhibition was -50.8% (active). For `COc1ccc(-n2nc(C(=O)NCCc3ccc(Cl)cc3)c3c4ccccc4n(C)c3c2=O)cc1Cl` the value was -3.18% (inactive). The result for `O=C(NCc1ccncc1)c1cccc(NS(=O)(=O)c2ccc(F)c(F)c2)c1` reads -6.23% (inactive); that for `CCNC(=O)N1CCNC(=O)C1CC(=O)Nc1ccc(C(=O)OCC)cc1` (stereo not drawn), 11.7% (inactive). Regarding `O=C(Cn1c(=O)n(Cc2ccccc2)c(=O)c2sc3ccccc3c21)Nc1ccccc1F`, the activity change, negative = inhibition was 0.434% (inactive). On to `Cc1cccc(NC(=O)c2ccc3nc(C(C)C)oc3c2)c1C`, for which the activity change, negative = inhibition was 9.09% (inactive). For `Cc1ccc(C)c(S(=O)(=O)Nc2cc(C)on2)c1` the value was -1.84% (inactive); for `Cc1c(CNC2CCCCC2)c(C(=O)O)c(C)n1Cc1cccc(Cl)c1`, -7.13% (inactive); for `Cc1cc(C)cc(OCC(=O)Nc2nc(-c3ccc(F)cc3)ns2)c1`, -4.25% (inactive).

`CC(=O)N(OCc1ccc(OC(C)C)c(Cl)c1)C(C)=O`: the activity change, negative = inhibition is -4.21% (inactive).

Turning to `Cc1cc(C)c(NC(=O)CSc2nc3nccnc3c(=O)n2CCc2c[nH]c3ccccc23)c(C)c1`, the activity change, negative = inhibition was 1.52% (inactive).

Consider `Cc1ccc(NC(=O)CN2CCc3ccccc3C2)cc1C`, for which the activity change, negative = inhibition was -59.1% (active). The result for `CCn1nc(C)cc1C(=O)N1CCCC(C(=O)c2cccc(OC)c2)C1` (stereo not drawn) reads 0.174% (inactive); that for `CNc1ccc(-c2nc(-c3ccco3)no2)cc1[N+](=O)[O-]`, -31.8% (active).

Turning to `COC(=O)C1(C)NC(c2ccc(F)cc2)C2C(=O)N(c3ccccc3)C(=O)C21` (stereo not drawn), the activity change, negative = inhibition was 0.925% (inactive). `CCC(=O)N1c2ccccc2CC1C(=O)N1CCN(c2ccccc2F)CC1` (stereo not drawn): the activity change, negative = inhibition is 10.1% (inactive). For `O=C(NCCCN1CCN(c2ccc(F)cc2)CC1)Nc1ccc([N+](=O)[O-])cc1` the value was -54.6% (active); for `Cc1ccccc1CN1CCC(CNC(=O)c2cc3ccc4cccnc4c3[nH]2)CC1`, -3.23% (inactive).

As to `Cc1ccc(Cl)c(OCC(=O)N(C)CC(=O)Nc2ccc(N3CCOCC3)cc2)c1`, the activity change, negative = inhibition is -14.5% (inactive). Consider `COC(=O)c1cccc(Cn2nnc3sc4c(c3c2=O)CCC(C(C)(C)C)C4)c1` (stereo not drawn), for which the activity change, negative = inhibition is 7.77% (inactive).

On to `Cc1cc(C)c(NC(=O)CCc2c(C)nc3c(c(C)nn3C(C)(C)C)c2C)c(C)c1`, for which the activity change, negative = inhibition was 1.02% (inactive). With `CO/N=C/c1ccc(N2CCN(C(=O)c3cccc(Cl)c3)CC2)c([N+](=O)[O-])c1`, the activity change, negative = inhibition was -27.5% (inactive).

Take `CCn1c(=O)c(=O)n(CC)c2cc(N3CCCCC3)c(NC(=O)c3cccc(F)c3)cc21`: the activity change, negative = inhibition is 4.44% (inactive).

On to `Cc1nc(N2CCOCC2)sc1C(=O)NN`, for which the activity change, negative = inhibition is 7.42% (inactive). On to `COc1ccc(Cl)cc1S(=O)(=O)N1CCC(c2ccncc2)CC1`, for which the activity change, negative = inhibition is 8.07% (inactive). The result for `Cc1ccc2[nH]c(=O)c(CN(CC3COCCO3)C(=O)Nc3ccccc3C)cc2c1` (stereo not drawn) reads -8.28% (inactive); that for `Cc1nc2ccc(C(=O)N(C)CC3CCCN(CCc4ccc(Cl)cc4)C3)cc2[nH]1` (stereo not drawn), -13.3% (inactive); that for `O=C1/C(=C/c2ccc(F)cc2)SC(=S)N1CCCC(=O)N1CCCCC1CCO` (stereo not drawn), -30.8% (active). In the case of `COc1ccc(C(CCN(Cc2ccc(OC)c(OC)c2)C(=O)CCl)c2ccccc2)cc1` (stereo not drawn), the activity change, negative = inhibition is 0.248% (inactive).

On to `CC(C)c1ccc(NC(=S)NC2CC3C=CC2C3)cc1` (stereo not drawn), for which the activity change, negative = inhibition is -34.1% (active). For the compound `CN(CC(=O)Nc1ccccc1F)S(=O)(=O)c1ccc2c(c1)c(=O)n(C)c(=O)n2C`, the activity change, negative = inhibition was 8.37% (inactive).

For the compound `COc1ccc(NC(=O)CCN2CCCC2)c(OC)c1`, the activity change, negative = inhibition is 0.848% (inactive). The result for `Cc1ccc(-c2cc(C(F)(F)F)c(C#N)c(SCC(=O)Nc3ccccc3)n2)cc1` reads -36.2% (active); that for `COc1cccc(C(=O)NCCS(=O)(=O)NCC2CCCO2)c1` (stereo not drawn), 28.7% (inactive). The result for `COc1cccc(N2CCN(S(=O)(=O)c3cc(Br)cc4c3N(C(=O)C3CC3)CC4)CC2)c1` reads -4.38% (inactive); that for `CC1CCN(c2ccc([N+](=O)[O-])cc2C(N)=O)CC1`, -6.77% (inactive). The result for `CC1=Nc2cc(C(=O)N3CCC(C)CC3)ccc2Sc2ccc(Cl)cc21` reads 5.84% (inactive); that for `Cc1c(Cl)cccc1-c1ccc(CNCCCSc2nnnn2C)o1`, -35% (active).

With `O=c1onc(-c2c(F)cccc2F)n1-c1ccccc1Cl`, the activity change, negative = inhibition was -36.4% (active).

With `CCCC12CN3CC(C)(CN(C1)C3c1ccccc1Cl)C2=O` (stereo not drawn), the activity change, negative = inhibition is -3.8% (inactive). The result for `CN(c1cccc(NC(=O)c2ccc(CN3CCc4ccccc4C3)cc2)c1)S(C)(=O)=O` reads -37.7% (active); that for `COc1ccc(-c2noc(CSc3nc4ccc(C)cc4[nH]3)n2)cc1`, -1.27% (inactive); that for `CCN(CC)S(=O)(=O)c1cc(C(=O)Nc2ccccn2)ccc1C`, 5.43% (inactive). The result for `COc1ccc(S(=O)(=O)c2c(Nc3cccc(Cl)c3)sc(C(=O)c3ccccc3)c2N)cc1` reads -73.9% (active); that for `Cc1noc2ncnc(NCc3ccccc3Cl)c12`, -4.33% (inactive). The result for `COc1cc2c(cc1OC)C(COc1ccc(F)cc1)N(C(=O)c1ccccc1F)CC2` (stereo not drawn) reads 1.87% (inactive); that for `COc1cc(CNCCSc2nnnn2C)ccc1OCc1c(F)cccc1Cl`, -17.9% (inactive). Take `Cc1ccccc1-c1n[nH]c(=S)n1/N=C/c1ccc(-c2ccccc2Br)o1`: the activity change, negative = inhibition was -0.652% (inactive). For `COC(=O)c1ccc(NC(=O)c2ccccc2NS(=O)(=O)c2ccccc2)cc1` the value was -42.5% (active); for `Cc1cccc(CNS(=O)(=O)c2ccc(-c3cnc(C4CC4)o3)cc2)c1`, -9.2% (inactive) and -2.23% (inactive); for `O=C(O)C1CCN(S(=O)(=O)N2CCOCC2)CC1`, 0.172% (inactive).

In the case of `O=C(O)CS/C(=C\c1ccc(F)cc1)c1nc2ccccc2s1`, the activity change, negative = inhibition is -33.3% (active). Regarding `COc1cc(OC)c(NC(=O)c2cc(S(=O)(=O)N3CCCC3)cn2C)cc1Cl`, the activity change, negative = inhibition was -11% (inactive). For `COc1ccc(-n2nnnc2SCC(=O)c2ccc(OC)c(OC)c2)cc1` the value was 16.4% (inactive); for `CCOc1ccccc1CNS(=O)(=O)c1cc(-c2cc(C)no2)ccc1C`, 50.5% (inactive); for `C=CCn1c(=S)[nH]c2scc(-c3ccco3)c2c1=O`, -62.9% (active).

For the compound `COc1ccc(-n2ccnc(NCCc3ccc(Cl)cc3)c2=O)cc1OC`, the activity change, negative = inhibition is -3.67% (inactive). `CCNC(=S)N(CCc1c(C)[nH]c2ccc(C)cc12)Cc1ccco1`: the activity change, negative = inhibition was -10.7% (inactive). On to `O=C1C=C(c2cc(C(F)(F)F)cc(C(F)(F)F)c2)C[C@@H](c2ccc3c(c2)OCO3)C1`, for which the activity change, negative = inhibition was -12.8% (inactive).

Take `Cn1c(N)c(C(=O)COC(=O)c2cnc(Cl)c(Cl)c2)c(=O)n(C)c1=O`: the activity change, negative = inhibition is 12.2% (inactive). In the case of `Cc1ccc(C(=O)N/C(=C/c2cccs2)C(=O)N2CCCCC2)cc1`, the activity change, negative = inhibition was -1.28% (inactive). For `CCOc1ccc(CNC(=O)c2ccc3c(c2)nnn3C2CCCC2)cc1` the value was -28.9% (inactive); for `COc1ccc(C2Nc3ccccc3C(=O)N2Cc2ccccc2)cc1Cn1nnc2ccccc21` (stereo not drawn), 12.5% (inactive).

For the compound `O=S(=O)(c1ccc(SCc2ccccc2)nc1)N1CCCCCC1`, the activity change, negative = inhibition was 0.949% (inactive). For the compound `O=c1cc(COc2cccc(C(F)(F)F)c2)nc2sc3c(n12)CCCC3`, the activity change, negative = inhibition is -4.09% (inactive).

Regarding `CCCC(=O)Nc1ccc2oc(-c3ccc(O)c(Br)c3)nc2c1`, the activity change, negative = inhibition was -6.2% (inactive). As to `COc1ccc(CNCCCO)cc1OC`, the activity change, negative = inhibition is 14.1% (inactive).
